Sampled rows, rich in hits. Any-hit rate of the full collection: about 21%.
Pf growth 96h = inhibits malaria parasite growth, 96 h; 320,000 tested, 6.9% active; AID 504834; P. falciparum luciferase reporter growth, 96 h; Potency, µM (titrated, usually from 28.7 µM), hits mostly inhibitors
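P. falciparum expressing integrated firefly luciferase grown in erythrocytes (2% hematocrit, 0.05% parasitemia final) with compounds for 96 hours at 37 C, 5% CO2. Growth inhibition read as loss of luminescence after adding luciferase detection reagent.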
CHX counter = affects cycloheximide protein synthesis inhibition readout, counter-screen | max response, % | 300,000 tested, 12% active | cell reporter, cycloheximide protein synthesis inhibition counterscreen; in the data active = max response mostly above about 13%, no sharp cut-off; inactive = mostly below about 14%; also: read at 38.3 µM for the half of the compounds with a filed dose
Shiga inhibitor = Shiga toxin inhibition | Vero cells, Shiga toxin protein synthesis inhibition reporter | inhibition, % at 38.7 µM | 290,000 tested, 9.2% active | AID 2315; in the data active = inhibition mostly above about 28%, no sharp cut-off; inactive = mostly below about 43%
Sm TGR block = inhibitors of Schistosoma mansoni thioredoxin glutathione reductase | 360,000 tested, 3% active | Potency, µM (series often up to 114 µM), actives largely listed as inhibitors | purified TGR, DTNB reduction, TNB absorbance 405 nm | Q962Y6; also: nearly all actives have a fitted effect of over 60% in size
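First, TGR (20 nM dispensed) and NADPH were mixed with compound. Second, a 15 min room-temperature incubation followed. Third, further NADPH and then DTNB were added to start the reaction. Finally, TNB absorbance was monitored kinetically.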
NS1 inh = inhibitors of influenza NS1 protein function; 270,000 tested, 0.4% active; Potency, µM (doses to about 46.1 µM); calls by dose curve; also: actives are rising curves; nearly all actives have a fitted effect of over 50% in size
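Compounds were scored for reversing the slow growth caused by influenza A NS1 in S. cerevisiae, measured by optical density at 600 nm. Assay medium contained 2% galactose at pH 6.0; NS1-free yeast of the same strain were the positive control.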
Pf growth 48h = P. falciparum growth inhibition at 48 hours (one generation); AID 504832; 310,000 tested, 5.9% active; P. falciparum luciferase growth in erythrocytes, 48 h; Potency, µM (highest dose often 28.7 µM), usual class: inhibitors
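Growth was read as firefly luciferase luminescence after a 48 h, 37 C, 5% CO2 exposure of compounds to reporter-bearing P. falciparum cultures (0.1% parasitemia, 2% hematocrit final) in Albumax-supplemented RPMI 1640.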
A number is an active result; [ ] = another dose, or the depositor's remark. Unless noted, calls follow the shape of the dose curve; as a rule, active = well fitted curve in the direction sought with a large enough effect; inconclusive = small, poorly fitted or top-dose-only effect, or another doubt; inactive = no such curve, though single readings can be large; an effect the other way counts as inactive or inconclusive.

O=C(Nc1nccs1)c1ccc2c(c1)OCO2 was read as Pf growth 96h inactive, CHX counter 20, Shiga inhibitor 65, Sm TGR block inactive, NS1 inh inactive and Pf growth 48h inactive.
Screening NS(=O)(=O)c1ccc(NC(=O)CSC2CCCCC2)cc1 returned Pf growth 96h inactive[5.75 µM], CHX counter inactive, Shiga inhibitor inactive, Sm TGR block inactive, NS1 inh inactive and Pf growth 48h inactive.
For C/C(=N\NC(=O)c1ccccc1C)c1ccc(NC(=O)c2cccs2)cc1 the results were Pf growth 96h inactive, CHX counter 46, Shiga inhibitor 114, Sm TGR block inactive, NS1 inh inactive and Pf growth 48h inactive.
`Cc1ccc(Nc2nc(C)c(CCC(C)C)c(=O)[nH]2)cc1` gave Pf growth 96h inactive, CHX counter inactive, Shiga inhibitor inactive, Sm TGR block inactive, NS1 inh inactive and Pf growth 48h inconclusive.
Screening Cc1cc(C)cc(NC(=O)C/C(N)=N/O)c1 returned Pf growth 96h inactive, CHX counter inactive, Shiga inhibitor inactive, Sm TGR block inactive, NS1 inh inactive and Pf growth 48h inactive.
Screening Cc1ccc(C(=O)NC2CCCC2)cc1S(=O)(=O)N1CCCCC1 returned Pf growth 96h inactive, CHX counter inactive, Shiga inhibitor inactive, Sm TGR block inactive, NS1 inh inactive and Pf growth 48h inactive.
For Cc1ccn2c(Nc3ccccc3C)c(-c3ccccc3)nc2c1 the results were Sm TGR block inactive.
Screening CCc1ccc(Nc2nnc(SCC(=O)N(C)CC(=O)Nc3ccccc3CC)s2)cc1 returned Pf growth 96h inactive, CHX counter 28, Shiga inhibitor inactive, Sm TGR block inactive, NS1 inh inactive and Pf growth 48h inactive.
Screening CC(C)C(NC(=O)c1ccc(F)cc1)C(=O)N1CCN(C(=O)c2ccco2)CC1 (stereo not given) returned Pf growth 96h inactive, Sm TGR block inactive and Pf growth 48h inactive.
CCN1/C(=N\N)c2cccc3cccc1c23 was read as Pf growth 96h inconclusive, CHX counter inactive, Shiga inhibitor inactive, Sm TGR block 22µM, NS1 inh inactive and Pf growth 48h inactive.
Cc1ccc(N(Cc2ccccc2)C(=O)c2cc(S(=O)(=O)N3CCOCC3)ccc2N2CCCC2)cc1 was read as Pf growth 96h inconclusive, Sm TGR block inactive and Pf growth 48h 2.6µM.
Screening CC(=O)Nc1cccc(C(=O)/C=C/c2ccc(C)cc2)c1 returned Pf growth 96h inconclusive, CHX counter 17.3, Shiga inhibitor inactive, Sm TGR block inactive, NS1 inh inactive and Pf growth 48h inactive.
`COc1ccccc1C(=O)Nc1ccncc1` gave Pf growth 96h inactive, CHX counter inactive, Sm TGR block inactive, NS1 inh inactive and Pf growth 48h inactive.
CCn1cc2nc(SCC(=O)Nc3ccc(F)cc3F)n(Cc3ccccc3)c(=O)c2n1 was read as Pf growth 96h 13µM, CHX counter inactive, Shiga inhibitor inactive, Sm TGR block inactive, NS1 inh inactive and Pf growth 48h inconclusive.
Screening C[C@@H](C(=O)N1CCN(C(=O)OC(C)(C)C)CC1)n1cc(-c2cn([C@@H](C)C(=O)N3CCN(C(=O)OC(C)(C)C)CC3)nn2)nn1 returned Pf growth 96h inactive, CHX counter inactive, Shiga inhibitor inactive, Sm TGR block inactive, NS1 inh inactive and Pf growth 48h inactive.
`Cc1cc(C)c2c(n1)nn1c(N3CCN(Cc4ccccc4)CC3)cc(C)nc21` gave CHX counter inactive, Shiga inhibitor inactive, Sm TGR block inconclusive, NS1 inh inactive and Pf growth 48h inactive.
For COc1cc(C(C#N)N2N=C(c3ccccc3)CC2c2ccccc2)ccc1O (stereo not given) the results were Pf growth 96h inactive, CHX counter 29.8, Shiga inhibitor 86.9, Sm TGR block inactive, NS1 inh inactive and Pf growth 48h inactive.
CCOC(=O)C1(Cc2cccc(F)c2)CCN(Cc2cnc(C)s2)CC1 was read as Pf growth 96h 2.3µM, CHX counter inactive, Shiga inhibitor inactive, Sm TGR block inactive, NS1 inh inactive and Pf growth 48h inconclusive.
Screening S=c1[nH]cnc2scc(-c3ccccc3)c12 returned Pf growth 96h 0.329µM, CHX counter inactive, Shiga inhibitor inactive, Sm TGR block inactive, NS1 inh inactive and Pf growth 48h inconclusive.
`O=C(O)c1nn(-c2cccc(C(F)(F)F)c2)ccc1=O` gave Pf growth 96h inactive, CHX counter inactive, Shiga inhibitor inactive, Sm TGR block inactive and NS1 inh inactive.
`CCOc1ccc(CN(C)C(C)C(=O)NCCc2ccc(F)cc2)cc1` (stereo not given) gave Pf growth 96h inconclusive, CHX counter inactive, Shiga inhibitor inactive, Sm TGR block inactive, NS1 inh inactive and Pf growth 48h inactive.
Screening CCn1c(/N=C/c2c[nH]c3ccccc23)nc2ccccc21 returned Pf growth 96h 1.9µM, CHX counter inactive, Shiga inhibitor inactive, Sm TGR block inactive, NS1 inh inactive and Pf growth 48h inactive.

Screening results deposited in PubChem BioAssay by National Center for Advancing Translational Sciences (NCATS).
